Test results from PubChem BioAssay (NCATS).
Several values for one entry are separate records, joined by “and”; a condition that tells them apart may be missing. Equal entries are not always repeated. Results filed as inconclusive are left out. Entries that show only a call come without a potency. Activity calls are given as the source filed them. Calls come from the whole dose curve; as a rule, active = well fitted curve in the direction sought with a large enough effect; inconclusive = small, poorly fitted or top-dose-only effect, or another doubt; inactive = no such curve, though single readings can be large; an effect the other way counts as inactive or inconclusive. Peptide text beside a SMILES is read from it.
Note: nearly all actives have a fitted effect of over 40% in size.

Biological target: Cytochrome P450 3A7 (Homo sapiens) (UniProt P24462)
Sequence (P24462 whole entry, looked up): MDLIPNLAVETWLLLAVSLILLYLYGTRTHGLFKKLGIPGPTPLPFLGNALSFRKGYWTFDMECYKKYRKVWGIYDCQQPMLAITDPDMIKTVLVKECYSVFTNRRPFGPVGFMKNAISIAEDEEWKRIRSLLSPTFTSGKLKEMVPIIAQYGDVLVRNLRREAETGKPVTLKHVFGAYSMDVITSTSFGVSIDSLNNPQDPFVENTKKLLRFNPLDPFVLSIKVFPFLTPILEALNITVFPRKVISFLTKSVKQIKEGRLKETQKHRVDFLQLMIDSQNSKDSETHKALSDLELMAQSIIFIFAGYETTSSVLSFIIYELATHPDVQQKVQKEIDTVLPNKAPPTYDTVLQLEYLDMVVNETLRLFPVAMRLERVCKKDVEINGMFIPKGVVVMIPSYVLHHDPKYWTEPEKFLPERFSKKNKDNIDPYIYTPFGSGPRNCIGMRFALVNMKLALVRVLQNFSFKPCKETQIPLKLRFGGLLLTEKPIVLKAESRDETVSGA
Experiment: Cytochrome P450 family 3 subfamily A member 7 (CYP3A7) small molecule antagonists: luciferase biochemical qHTS assay (AID 1963596)
Settings: P450-Glo CYP3A7 enzyme luminescence, 1 h; series mostly up to 57.4 µM
Outline: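 In this luminescent screen, enzyme and proluciferin substrate meet test compound for 10 min before NADPH regeneration solution drives a 1 h room-temperature reaction; detection reagent halts turnover and luminescence is read 20 min later.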
For `CCCC(O)C(CC)CO` (stereo not drawn), the Potency was “inactive”. With `Cn1c(N2CCCCS2(=O)=O)nc(C(=O)NCc2ccc(F)cc2)c(O)c1=O` the Potency was “inactive”. For `COc1cncc(C#Cc2ccccn2)c1`, the Potency was “inactive”. For `Nc1ccn([C@@H]2CS[C@H](CO)O2)c(=O)n1`, the Potency was “inactive”. For `CN(C)CC(=O)Nc1ccc2[nH]c(=O)c3ccccc3c2c1`, the Potency was “inactive”. With `COc1cc(CCc2cc(NC(=O)c3ccc(N4CC(C)NC(C)C4)cc3)n[nH]2)cc(OC)c1` (stereo not drawn) the Potency was “inactive”. With `CNS(=O)(=O)c1ccccc1Nc1nc(Nc2ccc(N3CCN(C)CC3)cc2OC)ncc1Br` the Potency was “inactive”. In the case of `CN(C)CC(=O)N1CCC(c2ccc(NC(=O)c3ncc(C#N)[nH]3)c(C3=CCCCC3)c2)CC1`, the Potency was “inactive”. For `O=C(Cc1ccc(-c2ccccc2)cc1)NC1CCC1`, the Potency was “inactive”. With `C(#Cc1cccc(CN2CCOCC2)c1)CCN1CCCCC1` the Potency was “inactive”. With `CCc1cc(CN2CC(C(=O)O)C2)sc1-c1noc(-c2ccc(Oc3ccccc3)cc2)n1` the Potency was “inactive”. With `C=CC(=O)Nc1cc(Nc2nccc(-c3c[nH]c4ccccc34)n2)c(OC)cc1N(C)CCN(C)C` the Potency was “inactive”. With `CCOC(=O)N1CCC(NCCNC(=O)c2ccccc2C)CC1` the Potency was “inactive”. For `CNC(C)C(=O)NC(C(=O)N1CCCC1C(=O)Nc1cccc2ncccc12)C(C)C` (stereo not drawn), the Potency was “inactive”. For `Nc1c(CC(=O)O)cccc1C(=O)c1ccc(Br)cc1`, the Potency was “inactive”. In the case of `N[C@@H]1CONC1=O`, the Potency was “inactive”. For `Cc1nc2c([nH]1)CCN(C(=O)c1ccc(NC(=O)c3ccccc3-c3ccccc3)cc1)c1ccccc1-2`, the Potency was “inactive”. In the case of `CN(C)c1ccc(C2O[C@@H](c3ccccc3)C[C@H](c3ccccc3)O2)cc1` (stereo partly drawn), the Potency was “inactive”. In the case of `COc1ccnc(CCc2nc3ncccc3[nH]2)c1`, the Potency was “inactive”. For `O=C(O)[C@@H]1C[C@H]2C[C@@H](CCc3nn[nH]n3)CC[C@H]2CN1`, the Potency was “inactive”. For `CCNC(=O)Nc1ccc(-c2nc3c(c(N4CCOC[C@@H]4C)n2)CCN(c2ncccn2)C3)cc1`, the Potency was “inactive”. With `COC(=O)[C@H](Cc1ccccc1)NC(=O)[C@@H](N)CC(=O)O` (H-Asp-Phe-OMe) the Potency was “inactive”. In the case of `O=C(O)[C@H]1Cc2ccccc2CN1`, the activity change, negative = inhibition was 2.34% [at 11.5 µM] (inactive). With `CCC(C)(Oc1ccc(C2(c3ccc(OC(C)(CC)C(=O)O)cc3)CCCCC2)cc1)C(=O)O` (stereo not drawn) the Potency was “inactive”. In the case of `N#Cc1cc(CN2CCC(Nc3ncnc4sc(Cl)cc34)CC2)ccc1F`, the Potency was “inactive”. For `CCCCCCOC(=O)/N=C(\N)c1ccc(NCc2nc3cc(C(=O)N(CCC(=O)OCC)c4ccccn4)ccc3n2C)cc1`, the Potency was “inactive”. In the case of `N#Cc1ccc(C(=O)N2CCC3(CC2)N=C(N)c2c(F)ccc(F)c2N3)cn1`, the Potency was “inactive”. In the case of `CCN(CC)Cc1ccc(C(=O)N(CCc2ccccc2OC)[C@@H]2CCNC2)cc1`, the Potency was “inactive”. In the case of `O=C1NC(=Nc2ccccc2F)S/C1=C\c1ccc(C(=O)O)cc1`, the Potency was “inactive”. With `Nc1ccc(S(N)(=O)=O)cc1` the Potency was “inactive”. For `CC(=O)SCC(=O)c1ccc(NS(=O)(=O)c2ccc(OCCCN(C)C)cc2)nc1`, the Potency was “inactive”. With `N[C@@H](CC(=O)Nc1ccc(Oc2cc(F)c(F)cc2Br)cc1)C(=O)O` the Potency was “inactive”. With `O=C(O)c1n[nH]c2c1C[C@H]1C[C@@H]21` the Potency was “inactive”. For `CC(C)c1cccc(C(C)C)c1NC(=O)Nc1ccc(Sc2ccc([N+](=O)[O-])cc2)cc1`, the Potency was “inactive”. In the case of `CNS(=O)(=O)CCc1ccc2[nH]cc(C3CCN(C)CC3)c2c1`, the Potency was “inactive”. In the case of `O=C(Nc1cccc(C(F)(F)F)c1)Nc1ccc(Br)cc1-c1nn[nH]n1`, the Potency was “inactive”. With `CCCOc1ccccc1-c1nc2n[nH]nc2c(=O)[nH]1` the Potency was “inactive”. For `COc1ccc(C2=N[C@@H](c3ccc(Cl)cc3)[C@@H](c3ccc(Cl)cc3)N2C(=O)N2CCNC(=O)C2)c(OC(C)C)c1`, the Potency was “inactive”. With `CCOCC(O)COc1ccc(NC(=O)CC[S+](C)C)cc1` (stereo not drawn) the Potency was “inactive”.

System: not listed separately
Experiment: Viability qHTS for spleen associated tyrosine kinase inhibitor (SYKi) naive MV4-11 cells (AID 1963823); note: potency is the fitted concentration of half-maximal effect
Settings: MV4-11 AML viability, CellTiter-Glo luminescence, 72 h; series mostly up to 45 µM
Outline: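 Cells: MV4-11, SYK inhibitor naive, 500 per well. Treatment: library compounds, 72 hr, 37 C, 5% CO2. Read-out: CellTiter-Glo luminescence after 10 min RT.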
With `CCCC(O)C(CC)CO` (stereo not drawn) the Potency was “inactive”. For `Cn1c(N2CCCCS2(=O)=O)nc(C(=O)NCc2ccc(F)cc2)c(O)c1=O`, the Potency was “inactive”. With `COc1cncc(C#Cc2ccccn2)c1` the Potency was “inactive”. In the case of `Nc1ccn([C@@H]2CS[C@H](CO)O2)c(=O)n1`, the Potency was “inactive”. In the case of `CN(C)CC(=O)Nc1ccc2[nH]c(=O)c3ccccc3c2c1`, the Potency was 20.6 µM (active). In the case of `COc1cc(CCc2cc(NC(=O)c3ccc(N4CC(C)NC(C)C4)cc3)n[nH]2)cc(OC)c1` (stereo not drawn), the Potency was 0.82 µM (active). For `CNS(=O)(=O)c1ccccc1Nc1nc(Nc2ccc(N3CCN(C)CC3)cc2OC)ncc1Br`, the Potency was 0.0184 µM (active). In the case of `CN(C)CC(=O)N1CCC(c2ccc(NC(=O)c3ncc(C#N)[nH]3)c(C3=CCCCC3)c2)CC1`, the Potency was 73.1 nM (active) and 74.2 nM (active). For `O=C(Cc1ccc(-c2ccccc2)cc1)NC1CCC1`, the Potency was “inactive”. For `C(#Cc1cccc(CN2CCOCC2)c1)CCN1CCCCC1`, the Potency was “inactive”. In the case of `CCc1cc(CN2CC(C(=O)O)C2)sc1-c1noc(-c2ccc(Oc3ccccc3)cc2)n1`, the Potency was “inactive”. For `C=CC(=O)Nc1cc(Nc2nccc(-c3c[nH]c4ccccc34)n2)c(OC)cc1N(C)CCN(C)C`, the Potency was 0.411 µM (active). With `CCOC(=O)N1CCC(NCCNC(=O)c2ccccc2C)CC1` the Potency was “inactive”. For `CNC(C)C(=O)NC(C(=O)N1CCCC1C(=O)Nc1cccc2ncccc12)C(C)C` (stereo not drawn), the Potency was “inactive”. In the case of `Nc1c(CC(=O)O)cccc1C(=O)c1ccc(Br)cc1`, the Potency was “inactive”. For `N[C@@H]1CONC1=O`, the Potency was “inactive”. For `Cc1nc2c([nH]1)CCN(C(=O)c1ccc(NC(=O)c3ccccc3-c3ccccc3)cc1)c1ccccc1-2`, the Potency was 18.4 µM (active). For `CN(C)c1ccc(C2O[C@@H](c3ccccc3)C[C@H](c3ccccc3)O2)cc1` (stereo partly drawn), the Potency was “inactive”. In the case of `COc1ccnc(CCc2nc3ncccc3[nH]2)c1`, the Potency was “inactive”. For `O=C(O)[C@@H]1C[C@H]2C[C@@H](CCc3nn[nH]n3)CC[C@H]2CN1`, the Potency was “inactive”. For `CCNC(=O)Nc1ccc(-c2nc3c(c(N4CCOC[C@@H]4C)n2)CCN(c2ncccn2)C3)cc1`, the Potency was 0.13 µM (active). For `COC(=O)[C@H](Cc1ccccc1)NC(=O)[C@@H](N)CC(=O)O` (H-Asp-Phe-OMe), the Potency was “inactive”. In the case of `O=C(O)[C@H]1Cc2ccccc2CN1`, the viability (% of control) was 95.6% [at 4.97 µM] (inactive). With `CCC(C)(Oc1ccc(C2(c3ccc(OC(C)(CC)C(=O)O)cc3)CCCCC2)cc1)C(=O)O` (stereo not drawn) the Potency was “inactive”. For `N#Cc1cc(CN2CCC(Nc3ncnc4sc(Cl)cc34)CC2)ccc1F`, the Potency was 9.2 µM (active). With `CCCCCCOC(=O)/N=C(\N)c1ccc(NCc2nc3cc(C(=O)N(CCC(=O)OCC)c4ccccn4)ccc3n2C)cc1` the Potency was 1.3 µM (active). For `N#Cc1ccc(C(=O)N2CCC3(CC2)N=C(N)c2c(F)ccc(F)c2N3)cn1`, the Potency was “inactive”. For `CCN(CC)Cc1ccc(C(=O)N(CCc2ccccc2OC)[C@@H]2CCNC2)cc1`, the Potency was 3.17 µM (active). For `O=C1NC(=Nc2ccccc2F)S/C1=C\c1ccc(C(=O)O)cc1`, the Potency was “inactive”. In the case of `Nc1ccc(S(N)(=O)=O)cc1`, the Potency was “inactive”. With `CC(=O)SCC(=O)c1ccc(NS(=O)(=O)c2ccc(OCCCN(C)C)cc2)nc1` the Potency was 2.59 µM (active). For `N[C@@H](CC(=O)Nc1ccc(Oc2cc(F)c(F)cc2Br)cc1)C(=O)O`, the Potency was “inactive”. With `O=C(O)c1n[nH]c2c1C[C@H]1C[C@@H]21` the Potency was “inactive”. With `CC(C)c1cccc(C(C)C)c1NC(=O)Nc1ccc(Sc2ccc([N+](=O)[O-])cc2)cc1` the Potency was 7.31 µM (active). With `CNS(=O)(=O)CCc1ccc2[nH]cc(C3CCN(C)CC3)c2c1` the Potency was “inactive”. With `O=C(Nc1cccc(C(F)(F)F)c1)Nc1ccc(Br)cc1-c1nn[nH]n1` the Potency was “inactive”. For `CCCOc1ccccc1-c1nc2n[nH]nc2c(=O)[nH]1`, the Potency was “inactive”. For `COc1ccc(C2=N[C@@H](c3ccc(Cl)cc3)[C@@H](c3ccc(Cl)cc3)N2C(=O)N2CCNC(=O)C2)c(OC(C)C)c1`, the Potency was 20.6 µM (active). For `CCOCC(O)COc1ccc(NC(=O)CC[S+](C)C)cc1` (stereo not drawn), the Potency was “inactive”.
